Data: PubChem BioAssay AID1063 (University of Pittsburgh Molecular Library Screening Center, 2008)
Hit rate of the full screen: of about 200,000 compounds, about 18,000 (9%) were called active. Rule as the data show it: active = inhibition above about 50%; inactive = the rest. The sample as a whole holds a higher share of actives than the screen did.

assay: Leishmania major promastigote growth inhibition, primary screen (AID 1063); conditions: Leishmania major promastigotes, resazurin fluorescence viability; at 10 µM; active compounds read high;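 also: promastigotes grown with compound for 44 hours at 28 °C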

| Structure (SMILES) | inhibition |
| --- | --- |
| CC1CC(C)CN(C(=O)CSc2ccsc2[N+](=O)[O-])C1 (configuration not stated) | 8.96% (inactive) |
| CC(C)OCCCNC(=O)c1ccc(C2SCC(=O)N2Cc2ccco2)cc1 (configuration not stated) | -3.9% (inactive) |
| Cc1cccc(C)c1NC(=O)C1(N(C(=O)c2ccccn2)c2ccc(O)cc2)CCCCC1 | -0.59% (inactive) |
| Cc1ccc2c(c1)C(c1ccccc1)N(C(=O)c1ccc(S(=O)(=O)N3CCOCC3)cc1)CC(=O)N2 (configuration not stated) | 56.5% (active) |
| C/C(N)=C(/C#N)C(=O)COC(=O)CNS(=O)(=O)c1ccc(C)cc1 | -2.53% (inactive) |
| CCOc1ccc(C(=O)NC(=S)Nc2ccc(NC(=O)C(C)C)cc2)cc1[N+](=O)[O-] | -7.33% (inactive) |
| COCCSc1nnc(NC(=O)c2cc(OC)c(OC)cc2[N+](=O)[O-])s1 | -4.07% (inactive) |
| COc1ccc(-n2cnnc2SCC(=O)Nc2cccc([N+](=O)[O-])c2)cc1 | -9.51% (inactive) |
| Cn1cccc1-c1nc2ccccc2n1C | 6.87% (inactive) |
| Cc1cccc(C(=O)N2CCc3c([nH]c4ccccc34)C2CC(C)C)n1 (configuration not stated) | 31.8% (inactive) |
| CCn1nccc1C(=O)Nc1ccc(S(=O)(=O)NC23CC4CC(CC(C4)C2)C3)cc1 | 47.6% (inactive) |
| CC(=O)c1cc(C#N)c(N2CC(C)OC(C)C2)nc1C (configuration not stated) | -0.03% (inactive) |
| O=S(=O)(c1ccc(F)cc1)N1CCN(Cc2ccccc2C(F)(F)F)CC1 | 51.1% (active) |
| CC(=O)Nc1ccccc1OC(=O)N1CCOCC1 | -2.48% (inactive) |
| Cc1cc(/C=C2/C(=N)N3C(=NC2=O)SN=C3S(C)(=O)=O)c(C)n1-c1ccccc1 | 3.11% (inactive) |
| Cc1nc(N=C(N)N)nc2c(C)cccc12 | 99.5% (active) |
| O=S(=O)(c1ccccc1)N(CC(O)CN1CCCCC1)c1ccccc1 (configuration not stated) | 45% (inactive) |
| COc1cc2c(cc1OC)C(c1ccncc1)CC(=O)N2 (configuration not stated) | -6.82% (inactive) |
| CCCOc1ccc(C(=O)NCCc2ccccc2)cc1 | 7.66% (inactive) |
| COc1ccc(/C=C(\C#N)C(=O)NCCCn2ccnc2)cc1 | 55.7% (active) |
| O=C(CN1C(=O)C2C3C=CC(C3)C2C1=O)Nc1nc(-c2ccccn2)cs1 (configuration not stated) | 97.2% (active) |
| CCOC(=O)C(=Cc1ccccc1OC)C(=O)OCC | 53.7% (active) |
| Cc1cc(-c2n[nH]c(=S)n2/N=C/C(Br)=C/c2ccccc2)n[nH]1 | 88.5% (active) |
| O=C(CN1CCOCC1)Nc1ccccc1 | -4.08% (inactive) |
| O=C(NCc1ccccn1)c1cc(Br)ccc1Cl | 17.5% (inactive) |

| Structure (SMILES) | inhibition |
| --- | --- |
| COc1ccccc1N1CCN(C(=O)c2ccc(Cl)c(S(=O)(=O)N3CCCC3)c2)CC1 | 1.35% (inactive) |
| CCC(C)(C(=O)Nc1ccccc1C)N(C(=O)CNC(C)=O)c1ccc(C)cc1 (configuration not stated) | -4.62% (inactive) |
| COC(=O)C[n+]1cccc2ccccc21 | 28.5% (inactive) |
| Cc1ccccc1NC(=O)c1ccccc1 | -0.75% (inactive) |
| COCCNC(=O)C(c1ccc(O)cc1)N(C(=O)CCC(=O)Nc1nccs1)c1ccc(C)cc1 (configuration not stated) | -10.6% (inactive) |
| COc1ccc(CCN2C(=O)c3[nH]nc(-c4ccccc4O)c3C2c2ccc(C)cc2)cc1OC (configuration not stated) | 75% (active) |
| Cc1nnc(SCC(=O)NNC(=O)c2ccc(Cl)cc2)n1CC1CCCO1 (configuration not stated) | -2.51% (inactive) |
| Cc1cc(NC(=O)CSc2nccn2-c2ccc([N+](=O)[O-])cc2)no1 | -2.13% (inactive) |
| CCOc1ccc(-n2cnnn2)cc1S(=O)(=O)N1CCC(C)CC1C (configuration not stated) | -5.29% (inactive) |
| Cc1ccc(C(=O)N2CCCC(c3ccccc3)=N2)cc1 | 16.1% (inactive) |
| Cc1ccc(S(=O)(=O)N2CCOCC2)cc1C(=O)OC1CCCCC1=O (configuration not stated) | 1.9% (inactive) |
| COc1ccc(NC(=O)c2sc(N)nc2-c2ccccc2)cc1 | 2.6% (inactive) |
| CN1CCN(CCCNC(=O)c2cc3c(=O)oc4ccccc4c3s2)CC1 | 0.79% (inactive) |
| Cc1ccc(C(=O)Nc2sc(Cc3ccc4c(c3)OCO4)c(C)c2C(N)=O)cc1 | -6.82% (inactive) |
| CCCCN(C)CCNC(=O)CSCc1ccc(C)cc1 | 35.7% (inactive) |
| COc1ccc2nc(/N=C(\N)NC(=O)Nc3ccccc3)nc(C)c2c1 | 99.9% (active) |
| CC1CCCCC1NC(=O)CN1CCC(O)(c2ccc3c(c2)OCO3)CC1 (configuration not stated) | 30.1% (inactive) |
| COc1cc2c(cc1O)[C@H](Cc1ccc(Oc3cc(C[C@@H]4NCCc5cc(OC)c(O)cc54)ccc3O)cc1)NCC2 | 2.59% (inactive) |
| Cc1cc(Br)ccc1NC(=O)C1CCCO1 (configuration not stated) | -3.76% (inactive) |
| CN(CC(=O)Nc1ccccc1[N+](=O)[O-])Cc1ccc(Br)cc1 | 5.69% (inactive) |
| CCN1CCc2nc(NC(=O)c3cc(F)c(F)cc3Cl)sc2C1 | -0.49% (inactive) |
| Cn1c(CCC(=O)OCC(=O)NCc2ccccc2Cl)nc(=O)c2ccccc21 | -0.71% (inactive) |
| Cc1cc([N+](=O)[O-])ccc1NC(=O)c1ccc(NC(=O)C(C)C)cc1 | -5.33% (inactive) |
| CC(=O)N/C(=C/c1ccc(Cl)cc1)C(=O)NCCc1c[nH]c2ccccc12 | 92.8% (active) |
| S=c1nc(C23CC4CC(CC(C4)C2)C3)nc2sccn12 | -2.7% (inactive) |

| Structure (SMILES) | inhibition |
| --- | --- |
| CCCCCCCCn1c2c(c(=N)c3c1CCC3)CCCC2 | 101% (active) |
| COCCCNC(=S)NC(=O)c1ccc([N+](=O)[O-])cc1 | -8.2% (inactive) |
| CCCC(=O)OCC(=O)Nc1cc(Cl)ccc1[N+](=O)[O-] | -6.12% (inactive) |
| COc1ccc(C2SCCN2S(=O)(=O)c2ccccc2)cc1OC (configuration not stated) | 22.3% (inactive) |
| COCCCNC(=O)/C=C/c1ccc(OCc2c(F)cccc2Cl)cc1 | 16% (inactive) |
| COC(=O)Cc1ccc(NC(=S)NCc2ccco2)cc1 | -3.07% (inactive) |
| Cc1ccccc1N1CCN(CCCOc2ccc3c(C)cc(=O)oc3c2)CC1 | 42.5% (inactive) |
| C/C(Cc1ccccc1)=N\NC(=O)CNC(=O)c1cccc(Br)c1 | 51.4% (active) |
| COC(=O)C1=C(Nc2ccc(OC)cc2)C=C(C)C(C(=O)OC)C1c1ccc(C)cc1 (configuration not stated) | 24.6% (inactive) |
| N=c1c2c3c(sc2ncn1N)CCCCC3 | -0.23% (inactive) |
| N#Cc1c(-c2ccc(F)cc2)nc(-c2ccccc2)[nH]c1=O | 3.06% (inactive) |
| C=CCn1c(CNC(=O)c2ccco2)nnc1SCC(=O)c1ccc(OC)cc1 | -7.42% (inactive) |
| Cc1ccccc1NC(=S)NNC(=O)c1cccc(Br)c1 | -0.99% (inactive) |
| Cc1ccc(CN2CCC(N3CCC(C(=O)NCC4CCCO4)CC3)CC2)o1 (configuration not stated) | -6.4% (inactive) |
| Cc1nn(C)c(Oc2ccccc2)c1[N+](=O)[O-] | 6.23% (inactive) |
| Cc1ccc(NC(=O)COc2ccc(-n3ccnc3)cc2)cc1Cl | 86.5% (active) |
| O=C(Nc1ccccc1)N1CCN(Cc2ccccc2)CC1 | -1.08% (inactive) |
| COc1cc(CN2CCN(Cc3ccc(C)cc3)CC2)c([N+](=O)[O-])cc1OC | 53.4% (active) |
| O=C(NNC(=O)c1cc2c(s1)CCCC2)c1ccccc1 | 78.1% (active) |
| O=[N+]([O-])c1ccccc1NCc1ccc(Cl)cc1 | -7.18% (inactive) |
| CC(C)Nc1nnc(SCC(=O)/C=C2\N(C)c3ccccc3C2(C)C)s1 | 2.98% (inactive) |
| CCOC(=O)Nc1sc(C(=O)N(C)C)c(C)c1C(=O)OCC | 7.28% (inactive) |
| Cc1cccc(N2CCN(C(c3ccccc3)c3nnnn3CC3CCCO3)CC2)c1C (configuration not stated) | 75.9% (active) |
| CC(=O)Nc1cc(C(=O)O)ccc1S(=O)(=O)c1ccc(Cl)cc1 | -5.9% (inactive) |
| O=C(CCC(=O)c1cccs1)NCc1ccccc1 | -10.9% (inactive) |

| Structure (SMILES) | inhibition |
| --- | --- |
| CCc1nc2ccccc2c(C(=O)OC2CCCCC2=O)c1C (configuration not stated) | 7.85% (inactive) |
| CCOC(=O)N/N=C/c1cn(Cc2ccccc2Cl)c2ccccc12 | 83.9% (active) |
| CCOCCCN(C(=O)Cn1nnc(-c2ccc(OC)c(OC)c2)n1)C(CC)C(=O)NC1CCCC1 (configuration not stated) | -1.34% (inactive) |
| COC(=O)C(=Nc1ccccc1)/C(C(=O)C(=O)N(C)c1ccccc1)=C(\O)c1ccc(Cl)cc1 | -4.81% (inactive) |
| COc1ccc(/C=C/C(=O)N2CCCC2)cc1OC | -1.79% (inactive) |
| COc1cc2c(cc1OC)CC1(CCCCC1)N=C2 | 6% (inactive) |
| C=CCN(Cc1nc(-c2cc(OC)c3c(c2)OCO3)oc1C)C1CCS(=O)(=O)C1 (configuration not stated) | 64.6% (active) |
| Cc1cccc(N2C(=O)CC(SC(N)=Nc3ccccc3)C2=O)c1 (configuration not stated) | 45.7% (inactive) |
| O=C(c1ccc(Cl)c([N+](=O)[O-])c1)N1CCN(c2ccccc2)CC1 | -0.23% (inactive) |
| O=S(=O)(Cc1ccccc1)c1nc2ccccc2n1Cc1ccccn1 | 10.6% (inactive) |
| Cc1cccc2c1N(CC(=O)OC(C)C)C(=O)C2=O | -12.8% (inactive) |
| O=C(Nc1cccc(C(F)(F)F)c1)c1ccc(N2CCNCC2)c([N+](=O)[O-])c1 | 100% (active) |
| CC(=O)c1c(C)[nH]c(C(=O)OCC(=O)Nc2cc(S(=O)(=O)N3CCCCC3)ccc2C)c1C | 95.4% (active) |
| COc1ccc([N+](=O)[O-])cc1NC(=O)CC1SC(=Nc2cccc(C)c2C)N(/N=C(\C)c2ccc(C)cc2)C1=O (configuration not stated) | 30.7% (inactive) |
| O=C(N/N=C1\CCSC1)c1cc(Cl)ccc1O | 3.97% (inactive) |
| CC1=C(C)C(=O)OC(C(C)C2CCC3C4CC=C5CC(OC6OC(COC7OC(CO)C(O)C(O)C7O)C(O)C(O)C6O)CC(O)C5(C)C4CCC23C)C1 (configuration not stated) | -11.1% (inactive) |
| CS(=O)(=O)N1CCc2cc(C(=O)Nc3ccccc3)ccc21 | -3.72% (inactive) |
| O=C(COC(=O)c1c2c(nc3ccccc13)CCCC2)c1ccc(Br)s1 | 96.8% (active) |
| Cc1cccc2cc(CN(C(=O)c3cccs3)c3ccccc3)c(=O)[nH]c12 | -3.04% (inactive) |
| Cc1cccc(C(=O)NC(=S)N2CCN(c3ccc([N+](=O)[O-])cc3)CC2)c1 | 36.9% (inactive) |
| CN(CC(=O)N1CCN(c2ccccc2)CC1)S(=O)(=O)c1cccs1 | -7.19% (inactive) |
| N/C(Cc1ccc([N+](=O)[O-])cc1)=N\OC(=O)COc1ccc2ccccc2c1 | -4.21% (inactive) |
